# Source: PubChem BioAssay
# Several values for one entry are separate records, joined by “and”; a condition that tells them apart may be missing. Identical values can stand only once. Results filed as inconclusive are left out. Activity calls are given as the source filed them. Unless noted, cut-off not given; nearly all actives show AC50 up to about 26 µM.
# Columns and labels:
# [1] = system: Aerobactin synthetase IucA (Klebsiella pneumoniae); experiment: IucA aerobactin synthetase inhibitors, biochemical, Tocris library, absorbance (AID 1345561; call rule not given here;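 further: 100% = enzyme without compound and 0% = no enzyme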); conditions: purified IucA enzyme assay, absorbance (OD) read-out; stronger effect = lower value;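 tested at 8 µM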
# [2] = growth inhibition of DIPG glioma cells, dose response, cell-based, SU-DIPG-XVII, MIPE5.0, CellTiter-Glo, qHTS (AID 1347060); conditions: SU-DIPG-XVII viability, CellTiter-Glo ATP luminescence;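 on AC50: cells exposed to compound for 48 hours before viability readout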
# [3] = growth inhibition of DIPG glioma cells, dose response, cell-based, JHH-DIPG-1, MIPE4.0, CellTiter-Glo, qHTS (AID 1347062; cut-off not given, nearly all actives have AC50 up to about 27 µM;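 on AC50: cells exposed to compound for two days before readout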); conditions: JHH-DIPG-1 viability, CellTiter-Glo ATP luminescence
# [4] = viability loss in pontine glioma line – cell-based, SU-DIPG-XXV, MIPE5.0, CellTiter-Glo, qHTS, dose response (AID 1347065); conditions: CellTiter-Glo ATP luminescence;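 further: cells exposed to compound for 48 hours before ATP readout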
# [5] = SU-DIPG-VI glioma cell viability, MIPE4.0 library, CellTiter-Glo luminescence, qHTS (AID 1347066; cut-off not given, nearly all actives have AC50 up to about 30 µM;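 further: cells exposed to compound for 48 hours before readout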); conditions: CellTiter-Glo ATP luminescence
# [6] = JHH-DIPG-1 glioma cell viability, MIPE5.0 library, CellTiter-Glo luminescence, qHTS (AID 1347067); conditions: JHH-DIPG-1 glioma viability, CellTiter-Glo ATP luminescence;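 further: cells exposed to compound for 48 hours before readout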
# [7] = SU-DIPG-XXV glioma cell viability, MIPE5.0 library, qHTS (AID 1347068; cut-off not given, nearly all actives have IC50 up to about 30 µM)
# [8] = sensitizers of A549 cells to miR-34 induction, primary screen, imaging, A549 dox-inducible miR-34, nuclei and caspase counts (AID 1347080;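 active means compounds whose cell count with miR-34 switched on is under 0.7 times the count with it off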); conditions: A549 miR-34 inducible, Hoechst nuclei count, 48 h
# [9] = viability rescue of complex I mutant cybrids, primary screen, cell-based, galactose medium, ATP luminescence (AID 1645843;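 active means z-score of at least 1.8 in each of two replicates, scored against plate mean and spread of sample wells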;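 further: positive z means more ATP and so rescue of galactose-driven cybrid death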); conditions: complex I mutant cybrid cells, 72 h, stronger effect = higher value
# [10] = growth inhibition of DIPG glioma cells, dose response, cell-based, SU-DIPG-IV, MIPE4.0, CellTiter-Glo, qHTS (AID 1347063; cut-off not given, nearly all actives have AC50 up to about 30 µM;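 further: compound exposure lasted 48 hours before the viability readout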); conditions: SU-DIPG-IV viability, CellTiter-Glo ATP luminescence
# [11] = modifiers of HSF1 nuclear foci, imaging, Selleck Cancer Library (AID 1347162; in the data active means plate-normalised HSF1 focus index below about 0.46); conditions: human cells, at 10 µM; SSMD: measured here: HSF1 foci SSMD mean; cell count: measured here: cell number; plate-normalised HSF1 focus index: stronger effect = lower value
# [12] = growth inhibition of DIPG glioma cells, dose response, cell-based, SU-DIPG-XIII, MIPE4.0, CellTiter-Glo, qHTS (AID 1347061; cut-off not given, nearly all actives have AC50 up to about 37 µM;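 further: cells exposed to compound for 48 hours before readout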); conditions: SU-DIPG-XIII viability, CellTiter-Glo ATP luminescence
# [13] = growth inhibition of DIPG glioma cells, dose response, cell-based, SU-DIPG-XIII, MIPE5.0, CellTiter-Glo, qHTS (AID 1347064; cut-off not given, nearly all actives have AC50 up to about 23 µM); conditions: SU-DIPG-XIII viability, CellTiter-Glo ATP luminescence
# [14] = survival rescue of mitochondrial mutant cells in low glucose, primary screen, MELAS cybrids, Rieske KO mouse fibroblasts, CellTiter-Glo (AID 1508586;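 active means mean z-score across replicates of 1.96 or higher in either the MELAS or the Rieske mutant cell line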;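 further: z relative to plate mean and SD of compound and empty wells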)
# [15] = liver-stage malaria parasite growth inhibition, primary screen, cell-based, HepG2, luciferase luminescence, HepG2 viability (AID 624349; in the data active means parasite load remaining mostly below about 12%, no sharp cut-off; inactive means mostly above about 10%;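 further: 100% = mean of DMSO negative control wells on the same plate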); conditions: P. berghei liver stage in HepG2, luciferase luminescence, concentration not given here; parasite load remaining: stronger effect = lower value; viability: measured here: HepG2 viability without parasites
# [16] = stronger effect = lower value, cell number ratio, induced over uninduced
# [17] = measured here: relative caspase fold change +Dox/-Dox
# [18] = measured here: total cells with miR-34 induction, stronger effect = lower value
# [19] = measured here: total cells without miR-34 induction
# [20] = MELAS cybrid survival, CellTiter-Glo 48 h, stronger effect = higher value
# [21] = Rieske KO mouse fibroblast survival, CellTiter-Glo 72 h
structure (smiles),measurement,setting,value
Cc1ccc(/C=N/NC(=O)c2ccccc2Oc2ccccc2)o1,remaining activity,[1],79% (inactive)
same,outcome,[2],inactive
same,outcome,[3],inactive
same,outcome,[4],inactive
same,outcome,[5],inactive
same,outcome,[6],inactive
same,outcome,[7],inactive
same,fold change,[8]; [16],0.862 (inactive)
same,fold change,[8]; [17],1.34
same,cell count,[8]; [18],7340
same,cell count,[8]; [19],8520
same,z-score,[9],-0.2 (inactive)
O=C(O)c1ccc2cc(-c3ccc(O)c(C45CC6CC(CC(C6)C4)C5)c3)ccc2c1,remaining activity,[1],120% (inactive)
same,AC50,[2],0.59 µM (active)
same,AC50,[3],5.26 µM (active)
same,AC50,[10],0.332 µM (active)
same,AC50,[4],3.32 µM (active)
same,AC50,[6],3.72 µM (active)
same,fold change,[8]; [16],1.3 (inactive)
same,fold change,[8]; [17],0.838
same,cell count,[8]; [18],1990
same,cell count,[8]; [19],1530
same,SSMD,[11],1.71
same,cell count,[11],6920
same,plate-normalised HSF1 focus index,[11],1.1 (inactive)
same,z-score,[9],-0.83 (inactive)
Cc1cc(NC(=O)Nc2ccc(N(C)C)cc2)c2cc(F)cc(F)c2n1,remaining activity,[1],98.2% (inactive)
same,outcome,[2],inactive
same,outcome,[12],inactive
same,outcome,[3],inactive
same,outcome,[13],inactive
same,outcome,[5],inactive
same,outcome,[6],inactive
same,outcome,[7],inactive
same,fold change,[8]; [16],0.902 (inactive) and 0.887 (inactive)
same,fold change,[8]; [17],0.91 and 0.717
same,cell count,[8]; [18],6380 and 7970
same,cell count,[8]; [19],7070 and 8990
same,z-score,[14]; [20],1.11 (inactive)
same,z-score,[14]; [21],-0.687
same,z-score,[9],-0.32 (inactive)
NC(=O)c1ccc2[nH]ccc2c1,parasite load remaining,[15],32.8% (inactive)
same,viability,[15],70.2%
same,remaining activity,[1],89.5% (inactive)
same,outcome,[2],inactive
same,outcome,[12],inactive
same,outcome,[3],inactive
same,outcome,[13],inactive
same,outcome,[4],inactive
same,outcome,[5],inactive
same,fold change,[8]; [16],1.06 (inactive) and 0.993 (inactive)
same,fold change,[8]; [17],0.967 and 0.869
same,cell count,[8]; [18],10600 and 9670
same,cell count,[8]; [19],10000 and 9740
same,z-score,[9],1.08 (inactive) and 0.045 (inactive)
CC[C@H](NC(C)C)[C@H](O)c1ccc(O)c2[nH]c(=O)ccc12,parasite load remaining,[15],42.5% (inactive)
same,viability,[15],102%
same,remaining activity,[1],95.2% (inactive)
same,outcome,[2],inactive
same,outcome,[12],inactive
same,outcome,[3],inactive
same,outcome,[10],inactive
same,outcome,[4],inactive
same,outcome,[5],inactive
same,outcome,[6],inactive
same,fold change,[8]; [16],0.929 (inactive) and 0.941 (inactive)
same,fold change,[8]; [17],0.691 and 1.28
same,cell count,[8]; [18],8730 and 10200
same,cell count,[8]; [19],9400 and 10800
same,z-score,[14]; [20],-0.163 (inactive)
same,z-score,[14]; [21],-0.0411
same,z-score,[9],0.095 (inactive) and 0.72 (inactive)
